The target of assay [1] is Cytochrome P450 2D6 (Homo sapiens) (UniProt P10635). Put plainly: Cytochrome P450 family 2 subfamily D member 6 (CYP2D6) small molecule antagonists: luciferase biochemical (cell-free) qHTS assay (AID 1645840). Also: nearly all actives have a fitted effect of over 55% in size. Also: potency is read from the fitted curve at half-maximal effect. The essentials:
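P450-Glo CYP2D6 system: proluciferin substrate converted by enzyme to luciferin, read by luminescence proportional to activity. Enzyme-substrate mix with compound 10 min at room temperature, then NADPH regeneration 1 h before detection reagent.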

The target of assay [2] is Cytochrome P450 2C9 (Homo sapiens) (UniProt P11712). Put plainly: Cytochrome P450 family 2 subfamily C member 9 (CYP2C9) small molecule antagonists: luciferase biochemical (cell-free) qHTS assay (AID 1645842). Also: nearly all actives have a fitted effect of over 55% in size. Also: potency is read from the fitted curve at half-maximal effect. In a few lines: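 P450-Glo CYP2C9 system: proluciferin substrate with enzyme in mix containing 0.4% BSA, 10 min at room temperature, then NADPH regeneration solution added and incubated 1 h at 37C. Detection reagent stopped reaction; luminescence read after 20 min as RLU.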
Chain of Cytochrome P450 2C9 (Homo sapiens) (P11712 whole entry, looked up): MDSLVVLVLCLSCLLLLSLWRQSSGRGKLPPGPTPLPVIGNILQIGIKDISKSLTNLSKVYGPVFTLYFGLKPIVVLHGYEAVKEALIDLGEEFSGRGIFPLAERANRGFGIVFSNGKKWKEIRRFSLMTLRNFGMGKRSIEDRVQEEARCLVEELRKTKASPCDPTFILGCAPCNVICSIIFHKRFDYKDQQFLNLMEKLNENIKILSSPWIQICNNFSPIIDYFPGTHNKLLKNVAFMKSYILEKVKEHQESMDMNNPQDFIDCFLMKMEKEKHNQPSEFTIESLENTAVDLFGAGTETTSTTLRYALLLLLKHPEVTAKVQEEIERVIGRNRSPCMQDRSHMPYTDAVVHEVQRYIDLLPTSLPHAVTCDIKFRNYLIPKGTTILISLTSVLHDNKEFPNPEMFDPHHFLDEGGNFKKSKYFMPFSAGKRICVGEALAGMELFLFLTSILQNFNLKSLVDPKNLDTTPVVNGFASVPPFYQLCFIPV
A general note: Quantitative high-throughput screening tests each substance at several concentrations.

Another assay concerns the target Papain (Carica papaya) (UniProt P00784). Description: Primary qHTS assay for inhibitors of the protease papain (AID 1645873; active = well fitted curve in the direction sought with a large enough effect; an effect the other way counts as inactive or inconclusive;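 also: papain turnover of Z-FR-AMC read as the AMC fluorescence gain over 10 min; series mostly up to about 50 µM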).
Assay [3] can be described thus: Primary qHTS for inhibitors of nuclear receptor binding SET domain protein 2 (NSD2) in an isogenic RCH-ACV NSD2 p.E1099K mutant (9B) (AID 1645876; active = well fitted curve in the direction sought with a large enough effect; an effect the other way counts as inactive or inconclusive; also: potency is read from the fitted curve at half-maximal effect; nearly all actives have a fitted effect of over 70% in size).
The nature of assay [4]: Primary qHTS for inhibitors of nuclear receptor binding SET domain protein 2 (NSD2) in an RCH-ACV wild type WT cells (2C) (AID 1645877; active = well fitted curve in the direction sought with a large enough effect; an effect the other way counts as inactive or inconclusive; also: potency is read from the fitted curve at half-maximal effect; nearly all actives have a fitted effect of over 70% in size).
Assay [5] concerns the target N-terminal Xaa-Pro-Lys N-methyltransferase 1 (Homo sapiens) (UniProt Q9BV86). Description: Confirmatory qHTS for Inhibitors of N-terminal methyltransferase 1 (NTMT1): MTaseGlo Assay (AID 1645874; active = well fitted curve in the direction sought with a large enough effect; an effect the other way counts as inactive or inconclusive; also: nearly all actives have a fitted effect of over 65% in size; also: potency is read from the fitted curve at half-maximal effect). In a few lines: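 SPKRIA peptide at 1 uM was methylated by 125 nM NTMT1 using 100 uM SAM over 30 min at room temperature, following a 15 min compound preincubation. Product SAH was detected luminescently.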

Structures are written as SMILES. Values joined by “and” are separate entries in the source; they are usually repeats but may differ in a detail not shown here. Equal entries are not always repeated. Results filed as inconclusive are left out. Active and inactive are the calls of the source. Unless noted, calls follow the shape of the dose curve; as a rule, active = well fitted curve in the direction sought with a large enough effect in the repeat runs; inconclusive = weak or mixed curves; inactive = no such curve, though single readings can be large; an effect the other way counts as inactive or inconclusive.

Among the data in PubChem BioAssay (NCATS) are Potency and outcome values, retold here.

Chain of Cytochrome P450 2D6 (Homo sapiens) (P10635 whole entry, looked up): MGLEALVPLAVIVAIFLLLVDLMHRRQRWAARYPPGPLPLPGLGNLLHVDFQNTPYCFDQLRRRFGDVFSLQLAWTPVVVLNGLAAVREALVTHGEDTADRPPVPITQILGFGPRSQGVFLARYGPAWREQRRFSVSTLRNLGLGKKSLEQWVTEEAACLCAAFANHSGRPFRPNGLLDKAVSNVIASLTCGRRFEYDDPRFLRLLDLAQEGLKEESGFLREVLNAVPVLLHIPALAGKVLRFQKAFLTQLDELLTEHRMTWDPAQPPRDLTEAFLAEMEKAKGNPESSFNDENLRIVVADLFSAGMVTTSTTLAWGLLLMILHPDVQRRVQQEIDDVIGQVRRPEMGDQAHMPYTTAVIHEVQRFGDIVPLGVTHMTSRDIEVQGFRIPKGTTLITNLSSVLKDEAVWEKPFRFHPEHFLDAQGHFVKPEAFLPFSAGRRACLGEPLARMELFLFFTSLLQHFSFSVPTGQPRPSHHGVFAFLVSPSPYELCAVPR
Chain of N-terminal Xaa-Pro-Lys N-methyltransferase 1 (Homo sapiens) (Q9BV86 whole entry, looked up): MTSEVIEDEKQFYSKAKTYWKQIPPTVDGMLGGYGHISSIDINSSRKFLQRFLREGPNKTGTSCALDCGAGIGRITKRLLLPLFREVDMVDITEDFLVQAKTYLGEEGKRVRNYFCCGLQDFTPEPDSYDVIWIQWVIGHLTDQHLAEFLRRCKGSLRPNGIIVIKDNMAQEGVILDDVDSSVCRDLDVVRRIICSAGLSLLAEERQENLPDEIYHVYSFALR
Chain of Papain (Carica papaya) (P00784 whole entry, looked up, the tested form may be a part): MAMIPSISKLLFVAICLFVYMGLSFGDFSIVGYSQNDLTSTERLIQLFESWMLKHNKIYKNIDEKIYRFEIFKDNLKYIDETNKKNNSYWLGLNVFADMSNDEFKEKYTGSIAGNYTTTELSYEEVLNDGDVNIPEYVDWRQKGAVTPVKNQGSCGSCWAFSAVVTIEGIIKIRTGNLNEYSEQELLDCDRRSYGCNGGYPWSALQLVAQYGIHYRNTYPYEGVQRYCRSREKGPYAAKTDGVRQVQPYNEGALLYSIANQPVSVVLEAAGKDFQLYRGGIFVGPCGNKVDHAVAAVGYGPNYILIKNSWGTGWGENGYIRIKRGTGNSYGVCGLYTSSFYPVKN

As for `O=[N+]([O-])c1ccc(Oc2ccc(N=C=S)cc2)cc1`, in assay [1], the Potency entry was “inactive”. Moreover, in assay [2], the Potency is 16.9 µM (active).
As for `CN[C@H]1CC[C@@H](c2ccc(Cl)c(Cl)c2)c2ccccc21`, the Potency in assay [1] is 2.19 µM (active); in assay [2], 15.5 µM (active); in assay [3] it was 6.68 µM (active) and 9.34 µM (active); in assay [4] it was 2.66 µM (active) and 9.34 µM (active). Moreover, the call in the assay with Papain (Carica papaya) was inactive.
Take `C=CC(=O)N1CCCC(n2nc(-c3ccc(Oc4ccccc4)cc3)c3c(N)ncnc32)C1` (stereo not drawn): the Potency in assay [1] was 19 µM (active); in assay [2] it was 3.79 µM (active).
Regarding `Cc1[nH]c(/C=C2\C(=O)Nc3cc(-c4ccccc4)ccc32)c(C)c1CCC(=O)O`, in assay [1], the Potency entry was “inactive”. Also, the Potency is 12 µM (active) in assay [2], 49.4 µM (active) in assay [5], 23000 nM (active) in assay [3] and 23000 nM (active) in assay [4].
As to `N#C/C(=C1\Nc2ccccc2S1)c1ccnc(NCCc2cccnc2)n1`, the Potency in assay [1] is 8.49 µM (active); in assay [2], 0.239 µM (active).
In the same order, the values of `Nc1c(CC(=O)O)cccc1C(=O)c1ccccc1` are “inactive” and “inactive”.
In the case of `O=c1[nH]c2ccc(C#CCN3CCC(Cc4ccccc4)CC3)cc2[nH]1`, the Potency in assay [1] was 0.338 µM (active); in assay [2], 7.56 µM (active).
The corresponding values for `O=C(CSc1nc2ccccc2c(=O)n1-c1ccccc1)Nc1ccc2c(c1)CCC2` are “inactive” and 2.68 µM (active).
As to `Cc1ccc(NC(=O)N2CCN(c3nc(N)nc4sc(-c5cccnc5)nc34)CC2)cc1`, the Potency was 13.5 µM (active) in assay [1], 3.01 µM (active) in assay [2], 258 nM (active) in assay [3] and 230 nM (active) in assay [4]. In addition, the Potency result in assay [5] was “inactive”.
As for `N#Cc1cccc(C(=O)Nc2cc(-c3ccccc3)nn2-c2ccccc2)c1`, in assay [1], the Potency result was “inactive”. Further, the Potency in assay [2] is 2.39 µM (active).
On to `CCNc1nc(Nc2cc(F)c(C(=O)N3CCOCC3)cc2OC)ncc1C(F)(F)F`, for which the Potency entry in assay [1] was “inactive”. In addition, the Potency in assay [2] is 1.9 µM (active).
With `Fc1ccc(-c2cncc(CN3CCN(c4cccc5c4OCCO5)CC3)c2)cc1`, the figures for the Potency in assay [1] and in assay [2] were 9.52 µM (active) and 10.7 µM (active), respectively.
As for `CCOC(=O)C1=Cc2ccc(C(F)(F)C(F)(F)F)cc2N=C(N)C1`, the values for the Potency in assay [1] and in assay [2] were 3.01 µM (active) and 12 µM (active), respectively.
As for `Cc1ccc(S(=O)(=O)N2CCC[C@H]2c2ccc(F)cc2)cc1`, the Potency entry in assay [1] and in assay [2] was “inactive” each time.
Take `CC(=O)Nc1cccc(Nc2ncnc(N3CCC(OCc4ccc(OC(F)(F)F)cc4)CC3)n2)c1C`: the Potency result in assay [1] is “inactive”. In addition, the Potency in assay [2] is 13.5 µM (active).
Turning to `NCCOc1cc(C(=O)Nc2cc(OCCN)c3ccccc3n2)nc(C(=O)Nc2cc(OCCN)c3ccccc3n2)c1`, the Potency entry in assay [1] and in assay [2] was “inactive” in each case. Also, the Potency was 43.5 µM (active) in assay [5]; 4.09 µM (active) and 7.42 µM (active) in assay [3]; 5.78 µM (active) and 8.33 µM (active) in assay [4].
Consider `CCc1cnc(N2CCC(c3nc(COc4ccc(-n5cnnn5)cc4)cs3)CC2)nc1`, for which the Potency entry in assay [1] and in assay [2] was “inactive” throughout.
With `O=C(OC1CN2CCC1CC2)N1CCc2ccccc2C1c1ccccc1` (stereo not drawn), the Potency in assay [1] is 19 µM (active). Further, in assay [2], the Potency result was “inactive”.
Consider `C=CS(=O)(=O)O`, for which the Potency result in assay [1] and in assay [2] was “inactive” in each case.
Turning to `CCCc1cc2c(N3CCN(C4=NCC(C)(C)S4)CC3)ncnc2s1`, in assay [1], the Potency is 0.952 µM (active). Besides, the Potency entry in assay [2] was “inactive”.
Turning to `CN[C@@H]1CCc2[nH]c3ccc(C(N)=O)cc3c2C1`, the Potency result in assay [1] and in assay [2] was “inactive” throughout.
Take `O=S(=O)(c1ccc(Cl)cc1)N1CCN(c2ccnc3cc(Cl)ccc23)CC1`: the Potency in assay [1] is 8.49 µM (active); in assay [2], 2.39 µM (active).
For `COCCN(C(=O)c1cc(OC)c(OC)c(OC)c1)c1nc(-c2ccccc2)cs1`, in assay [1], the Potency result was “inactive”. Moreover, in assay [2], the Potency is 4.77 µM (active).
In the same order, the values of `Fc1ccc(-c2nc(-c3c(F)cccc3F)[nH]c2-c2ccncc2)cc1` are 2.68 µM (active) and “inactive”.
In the same order, the values of `CCCC(CCC)C(N)=O` are “inactive” and “inactive”.
The corresponding values for `Cc1nc(N2CCN(C(=O)c3ccco3)CC2)c2c3c(sc2n1)CCCC3` are 10.7 µM (active) and 4.77 µM (active).
As for `Fc1ccc(-c2nc(-c3ccccc3F)[nH]c2-c2ccncc2)cc1`, the Potency was 1.2 µM (active) in assay [1] and 1.69 µM (active) in assay [2].
The corresponding values for `CN(C)S(=O)(=O)c1ccc(NC(=S)N2CCC(C(O)(c3ccccc3)c3ccccc3)CC2)cc1` are “inactive” and 2.68 µM (active).
The corresponding values for `Cc1nc(Nc2ccc(F)cc2)nc(N2CCc3ccccc3C2C)c1C` (stereo not drawn) are 7.56 µM (active) and 5.35 µM (active).
The corresponding values for `COC(C)=O` are “inactive” and “inactive”.
Consider `Cc1cccc(-c2[nH]ncc2-c2ccnc3ccccc23)n1`, for which the Potency result in assay [1] is “inactive”. The Potency in assay [2] is 9.52 µM (active).
`Cc1ccnn1-c1ccc(C(=O)N2CCN(S(=O)(=O)c3ccc(Cl)c(C(F)(F)F)c3)CC2)cc1`: the Potency result in assay [1] is “inactive”. Further, the Potency in assay [2] is 6.74 µM (active).
For `COc1cccc(OCCCN)c1-c1cc(Nc2cnc(C#N)cn2)n[nH]1`, the Potency is 6.74 µM (active) in assay [1]; 50.1 µM (active) and 21.8 µM (active) in assay [5]; 10.3 nM (active) in assay [3]; 10.3 nM (active) in assay [4]. The Potency entry in assay [2] is “inactive”.
Take `O=C(C(Cc1cccc(C(F)(F)F)c1)NS(=O)(=O)c1cc(F)c2c(c1)CCNC2)N1CCCC1` (stereo not drawn): the Potency in assay [1] is 13.5 µM (active); in assay [2] it was 12 µM (active).
For the compound `CCOC(=O)CCNc1cc(N2CCc3ccccc3CC2)nc(-c2cccnc2)n1`, the Potency in assay [1] is 10.7 µM (active); in assay [2] it was 8.49 µM (active).
Take `O=C(Nc1ccccc1)c1ccc(Nc2nnc(-c3ccc(O)cc3)c3ccccc23)cc1`: the Potency result in assay [1] and in assay [5] was “inactive” in each case. The Potency in assay [2] was 6.01 µM (active).
